Source: PubChem BioAssay AID1985 (Southern Research Specialized Biocontainment Screening …, 2009)
The whole screen tested about 2,300 compounds, of which about 1,000 (43%) were called active. How the calls were made is not given here. The set was probably picked from earlier hits. Some of the results follow. Measured potencies and affinities stand elsewhere.

Assay: modified counter assay using GFP fluorescence, PhoP regulon inhibitor project, dose response (AID 1985)
Settings: S. Typhi, 4 h; series mostly up to 150 µM
With `CCCC1C(c2ccc(OC)cc2)C(C#N)(C#N)C2(C#N)CC1(N)NC2=O` (stereo unspecified) the outcome was “inactive”. In the case of `COc1ccc(C2CC(=O)N3CN(Cc4ccco4)CSC3=C2C#N)cc1` (stereo unspecified), the outcome is reported as “inactive”. For `CC(C)c1cc(C(=O)Nc2ccc3c(c2)OCO3)no1`, the outcome was “inactive”. For `CCOC(=O)c1sc(N)c(C(=O)OC)c1C`, the outcome was “inactive”. With `Cc1cc(C=O)c(O)cc1O` the outcome was “inactive”. With `Oc1ccc(C=NC2CCCCC2)c(O)c1` the outcome was “inactive”. For `Cc1nc2ccccc2nc1N/N=C/c1ccc(O)cc1O`, the outcome was “inactive”. For `Oc1ccc(C=Nc2cccc3ncccc23)c(O)c1`, the outcome was “inactive”. In the case of `Oc1ccc(C=Nc2ccc3ncccc3c2)c(O)c1`, the outcome is reported as “inactive”. In the case of `Cc1oc(/N=C/c2ccc(O)cc2O)c(C#N)c1C`, the outcome is reported as “inactive”. In the case of `CCOc1ccccc1NC1=NC2CS(=O)(=O)CC2S1` (stereo unspecified), the outcome is reported as “inactive”. In the case of `Cc1ccc(-c2cc(N)nc(-c3ccccc3)c2)cc1`, the outcome is reported as “inactive”. For `O=C(CN(C(=O)CNS(=O)(=O)c1ccccc1)C1CCCC1)NCc1ccco1`, the outcome was “inactive”. With `COc1ccccc1NC(=O)CN1CCN(c2ccccc2)CC1` the outcome was “inactive”. For `CCN1CCN(c2cc(C)c3cc(NC(=S)N4CCN(c5ccccc5F)CC4)ccc3n2)CC1`, the outcome was “inactive”. For `COc1cccc(NC(=O)N2CCCC(C(=O)Nc3ccccc3OC)C2)c1` (stereo unspecified), the outcome was “inactive”. For `O=S(=O)(Nc1cccc(-c2cn3c(n2)SCC3)c1)c1ccc(F)cc1F`, the outcome was “inactive”. In the case of `CC(=O)c1ccc(OC(=O)c2cc3ccccc3oc2=O)cc1`, the outcome is reported as “inactive”. In the case of `NC(=O)Oc1cccc(OC(N)=O)c1`, the outcome is reported as “inactive”. With `CCN(CC)c1cc(C)c2cc(NC(=O)c3ccccc3F)ccc2n1` the outcome was “inactive”. For `COc1ccc(-n2cnc3c(sc4nc(N5CCOCC5)c5c(c43)CCCC5)c2=O)cc1`, the outcome was “inactive”. For `O=C(CCCCCn1c(=S)[nH]c2ccc(N3CCOCC3)cc2c1=O)NC1CCN(Cc2ccccc2)CC1`, the outcome was “inactive”. In the case of `Cc1cc(Cl)ccc1OCC(=O)Nc1nc(-c2cccnc2)cs1`, the outcome is reported as “inactive”. For `O=C(Nc1ccncc1)c1cc(-c2ccccn2)nc2ccccc12`, the outcome was “inactive”. For `CC(C)[C@H](NC(=O)c1ccccc1Cl)C(=O)Nc1nc(-c2ccccn2)cs1`, the outcome was “inactive”. For `CC1CC(C)CN(S(=O)(=O)c2ccc3c(c2)oc(=O)n3CC(=O)N(C)Cc2ccccc2)C1` (stereo unspecified), the outcome was “inactive”. In the case of `COc1ccccc1Nc1nc(Cl)c(C=O)s1`, the outcome is reported as “inactive”. In the case of `c1ccc2c(c1)CCc1ccccc1C2=C1CCNCC1`, the outcome is reported as “inactive”. In the case of `COc1ccc(Cn2nnnc2C(c2cc3ccc(OC)cc3[nH]c2=O)N2CCC(C)CC2)cc1` (stereo unspecified), the outcome is reported as “inactive”. For `Clc1ccc(CN2CCN(/N=C/c3ccco3)CC2)cc1`, the outcome was “inactive”. With `CCOc1ccc(N2C(=O)S/C(=C\c3ccc(O)c(OC)c3)C2=O)cc1` the outcome was “inactive”. With `Fc1ccc(NC(=S)Nc2cc(-c3ccccc3)[nH]n2)cc1Cl` the outcome was “inactive”. For `C/[N+]([O-])=C1\Cc2ccccc2C1=O`, the outcome was “inactive”. For `COc1ccc(CCN(C(=O)C(F)(F)F)C(C(=O)NC2CCCC2)c2cccs2)cc1` (stereo unspecified), the outcome was “inactive”. In the case of `O=C(O)c1cccc(NC2=Nc3cccc4cccc2c34)c1`, the outcome is reported as “inactive”. For `Cc1cc(C)c2c(N)c(C(=O)c3ccc(Cl)c(Cl)c3)sc2n1`, the outcome was “inactive”. With `COc1ccc(Cl)cc1N(C)C(=O)CCNC(=O)Cn1cnc2ccccc2c1=O` the outcome was “inactive”. In the case of `Cc1cc(N2CCC(C)CC2)nc(NCc2ccccc2)n1`, the outcome is reported as “inactive”. For `COc1ccc(Nc2cc(C)nc(NCc3ccccc3)n2)cc1`, the outcome was “inactive”. For `CN(C)C=NC(=O)c1cc(C(=O)c2ccc(Cl)cc2Cl)c[nH]1`, the outcome was “inactive”. For `CCN(CC)CCN(C(=O)c1cccc([N+](=O)[O-])c1)c1nc2ccc(OC)cc2s1`, the outcome was “inactive”. In the case of `O=C(COc1ccc(Br)cc1CNCCc1ccccc1)NCc1ccccc1`, the outcome is reported as “inactive”. In the case of `C=CCOc1ccc(Cl)cc1CNC1CCCC1`, the outcome is reported as “inactive”. In the case of `CC(=O)c1c(C)[nH]c(C(=O)OCC(=O)NCC(C)C)c1C`, the outcome is reported as “inactive”. With `Cc1c(CN(C)C)c2c(n1Cc1ccccc1)C(=O)c1ccc(Br)cc1-2` the outcome was “inactive”. In the case of `NC(=O)c1ccc[n+]([C@H]2O[C@@H](COP(=O)([O-])OP(=O)(O)OC[C@H]3O[C@@H](n4cnc5c(N)ncnc54)[C@H](O)[C@@H]3O)[C@H](O)[C@@H]2O)c1`, the outcome is reported as “inactive”. For `CCOC(=O)C(NC(=O)c1cccnc1)(Nc1cccc(C)n1)C(F)(F)F` (stereo unspecified), the outcome was “inactive”. With `Cn1c(=O)c(=O)n(C)c2cc(S(=O)(=O)N3CCc4ccccc43)ccc21` the outcome was “inactive”. For `COc1ccc(-c2nc3cc(NC(=O)Cc4ccc(OC)c(OC)c4)ccc3o2)cc1`, the outcome was “inactive”. In the case of `COC(=O)c1cc2oc(C)cc2n1CC(=O)Nc1ccc(C)c(C)c1`, the outcome is reported as “inactive”. For `CC(C)OC(=O)Cn1c(=O)sc2ccccc21`, the outcome was “inactive”. In the case of `CC(=O)Nc1ccccc1-c1nc2ccc(C(=O)N3CCN(c4cc(C)ccc4C)CC3)cc2[nH]c1=O`, the outcome is reported as “inactive”. With `COc1ccc(Cl)cc1C(=O)C1CCCN(CCO)C1` (stereo unspecified) the outcome was “inactive”. For `COc1c(Br)cc2c(C)c(C(=O)N3CCOCC3)oc2c1Br`, the outcome was “inactive”. For `CCCCCCOc1ccc(CN2CCN(CC)CC2)cc1`, the outcome was “inactive”. For `CCCN(CCC)c1nc(C)cc(C(C#N)c2nc3ccccc3o2)n1` (stereo unspecified), the outcome was “inactive”. In the case of `CN(CC(=O)NCc1ccncc1)S(=O)(=O)c1ccccc1`, the outcome is reported as “inactive”. In the case of `O=c1cc(-c2ccc(Cl)cc2)[nH][nH]1`, the outcome is reported as “inactive”. In the case of `Cc1cc(N=Nc2ccccc2)c(NCC(O)C(O)C(O)CO)cc1C` (stereo unspecified), the outcome is reported as “inactive”. In the case of `O=C1c2ccccc2C(=O)N1CCCP(=O)(O)CCc1ccccc1`, the outcome is reported as “inactive”. In the case of `Cc1ccc(C)c(N/C(N)=N/c2nc(C)cc(C)n2)c1`, the outcome is reported as “inactive”. In the case of `Cc1cc(C)c(-n2nnnc2SC(C)C)c(C)c1`, the outcome is reported as “inactive”. In the case of `Cc1ccccc1N1C(N)=NC(N)=NC1(C)C`, the outcome is reported as “inactive”. With `COc1cc(/C=N/N(C)S(=O)(=O)c2ccc(C)cc2)cc([N+](=O)[O-])c1O` the outcome was “inactive”. In the case of `COc1ccccc1CNC(=O)Cn1c(=O)oc2cc(S(=O)(=O)N3CCCC3)ccc21`, the outcome is reported as “inactive”. With `CCCCN1/C(=C/c2cccc[n+]2C)Sc2cc(NC(C)=O)ccc21` the outcome was “inactive”. With `CCCCc1cc(=O)oc2cc(C)c(CN3CCCC3)c(O)c12` the outcome was “inactive”. With `O=C(NC(O)C(=O)c1ccccc1)c1ccc(F)cc1` (stereo unspecified) the outcome was “inactive”. In the case of `O=C(/C=C/c1ccc(Cl)cc1Cl)NCc1ccncc1`, the outcome is reported as “inactive”. For `COc1ccccc1/C=C/C(=O)Nc1cccc(C(C)=O)c1`, the outcome was “inactive”. With `Cc1ccc(N2C(N)=C(C#N)C(c3cccnc3)C3=C2CC(C)(C)CC3=O)cc1` (stereo unspecified) the outcome was “inactive”.
